Experiments:
Assay in all cases: log2 ratio of Biotin-Ahx-Ub-VS probe labelling (fragment/DMSO); higher = less target engagement (more negative = stronger competition), active = hit call of the paper (q ≤ 0.05, log2 ratio ≤ -1)
Details in all cases: compound concentration: 200 uM; treatment time: 3 h
USP34 = USP34 (UniProt Q70CQ2)
Summary of the method: (§1)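 Labelled DUBs from HEK293T lysate were NeutrAvidin-enriched, digested with LysC and trypsin, and run by diaPASEF LC-MS/MS. Before that, each 495 µg sample in Tris/CHAPS/IGEPAL buffer with protease inhibitors was treated in triplicate with fragment at 200 µM or vehicle for 3 h, then with Biotin-Ahx-Ub-VS at 0.5 µM final for 1 h. Values are average log2 ratios of fragment over vehicle by unpaired t-test, based on global-median-normalised Spectronaut label-free quantities from proteins with ≥2 unique peptides.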

USP36 = biological target: T1, USP36 (UniProt Q9P275)
T1 sequence (whole entry): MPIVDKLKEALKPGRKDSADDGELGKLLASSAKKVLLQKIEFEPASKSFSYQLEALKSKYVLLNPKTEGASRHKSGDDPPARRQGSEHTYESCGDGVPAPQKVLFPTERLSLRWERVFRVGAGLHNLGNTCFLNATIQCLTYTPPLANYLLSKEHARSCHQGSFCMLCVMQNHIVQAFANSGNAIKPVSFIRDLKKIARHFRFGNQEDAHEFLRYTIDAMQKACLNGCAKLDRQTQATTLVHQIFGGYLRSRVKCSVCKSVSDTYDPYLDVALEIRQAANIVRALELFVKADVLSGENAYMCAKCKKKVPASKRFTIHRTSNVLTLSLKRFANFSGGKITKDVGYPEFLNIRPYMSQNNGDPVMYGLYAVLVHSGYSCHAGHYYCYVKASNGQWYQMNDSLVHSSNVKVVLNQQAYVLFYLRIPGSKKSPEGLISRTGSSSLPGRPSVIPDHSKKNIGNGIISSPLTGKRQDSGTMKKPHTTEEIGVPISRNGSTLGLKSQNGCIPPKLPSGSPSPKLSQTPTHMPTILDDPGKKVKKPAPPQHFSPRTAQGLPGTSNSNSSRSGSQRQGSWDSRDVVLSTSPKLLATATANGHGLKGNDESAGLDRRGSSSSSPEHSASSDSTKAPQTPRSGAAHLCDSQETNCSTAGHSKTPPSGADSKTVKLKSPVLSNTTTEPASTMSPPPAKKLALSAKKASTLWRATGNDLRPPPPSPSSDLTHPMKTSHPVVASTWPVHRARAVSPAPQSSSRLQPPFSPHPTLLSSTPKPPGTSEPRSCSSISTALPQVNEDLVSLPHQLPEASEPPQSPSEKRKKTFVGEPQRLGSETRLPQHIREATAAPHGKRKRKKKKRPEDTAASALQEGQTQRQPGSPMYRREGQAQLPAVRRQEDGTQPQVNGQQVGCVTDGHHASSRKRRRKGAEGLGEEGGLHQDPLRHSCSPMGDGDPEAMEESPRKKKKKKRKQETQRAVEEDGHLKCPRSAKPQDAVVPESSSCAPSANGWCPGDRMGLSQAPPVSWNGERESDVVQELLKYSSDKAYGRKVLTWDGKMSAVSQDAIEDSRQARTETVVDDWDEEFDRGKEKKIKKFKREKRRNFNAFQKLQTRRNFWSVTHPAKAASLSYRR
Summary of the method: as §1

USP38 = biological target: T2, USP38 (UniProt Q8NB14)
T2 sequence (whole entry): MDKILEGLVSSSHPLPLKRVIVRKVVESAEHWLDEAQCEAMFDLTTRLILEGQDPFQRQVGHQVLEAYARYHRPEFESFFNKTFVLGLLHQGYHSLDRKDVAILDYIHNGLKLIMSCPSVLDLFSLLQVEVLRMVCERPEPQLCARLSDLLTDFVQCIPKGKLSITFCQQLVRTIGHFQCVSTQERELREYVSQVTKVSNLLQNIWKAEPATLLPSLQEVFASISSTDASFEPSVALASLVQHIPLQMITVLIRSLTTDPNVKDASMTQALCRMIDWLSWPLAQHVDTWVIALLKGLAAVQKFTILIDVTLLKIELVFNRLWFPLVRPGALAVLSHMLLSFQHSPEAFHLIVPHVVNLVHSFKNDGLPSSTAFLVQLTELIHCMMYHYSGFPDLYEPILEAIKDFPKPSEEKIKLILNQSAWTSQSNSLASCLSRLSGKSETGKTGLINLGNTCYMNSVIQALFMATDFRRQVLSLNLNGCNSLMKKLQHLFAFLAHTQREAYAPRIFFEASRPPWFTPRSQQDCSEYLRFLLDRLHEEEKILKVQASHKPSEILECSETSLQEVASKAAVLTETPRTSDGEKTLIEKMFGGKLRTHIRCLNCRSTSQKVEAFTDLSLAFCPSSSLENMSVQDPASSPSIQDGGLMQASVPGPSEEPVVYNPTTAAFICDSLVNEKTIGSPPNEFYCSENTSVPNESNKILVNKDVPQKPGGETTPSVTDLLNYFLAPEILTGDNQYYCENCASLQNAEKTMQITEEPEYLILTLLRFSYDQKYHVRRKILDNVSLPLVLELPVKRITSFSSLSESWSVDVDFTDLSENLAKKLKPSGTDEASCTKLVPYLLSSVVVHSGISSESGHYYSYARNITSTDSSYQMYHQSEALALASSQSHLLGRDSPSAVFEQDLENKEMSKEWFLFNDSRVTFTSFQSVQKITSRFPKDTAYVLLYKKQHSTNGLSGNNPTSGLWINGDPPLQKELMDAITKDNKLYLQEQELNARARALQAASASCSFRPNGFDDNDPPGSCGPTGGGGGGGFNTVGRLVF
Summary of the method: as §1

USP39 = biological target: T3, USP39 (UniProt Q53GS9)
T3 sequence (whole entry): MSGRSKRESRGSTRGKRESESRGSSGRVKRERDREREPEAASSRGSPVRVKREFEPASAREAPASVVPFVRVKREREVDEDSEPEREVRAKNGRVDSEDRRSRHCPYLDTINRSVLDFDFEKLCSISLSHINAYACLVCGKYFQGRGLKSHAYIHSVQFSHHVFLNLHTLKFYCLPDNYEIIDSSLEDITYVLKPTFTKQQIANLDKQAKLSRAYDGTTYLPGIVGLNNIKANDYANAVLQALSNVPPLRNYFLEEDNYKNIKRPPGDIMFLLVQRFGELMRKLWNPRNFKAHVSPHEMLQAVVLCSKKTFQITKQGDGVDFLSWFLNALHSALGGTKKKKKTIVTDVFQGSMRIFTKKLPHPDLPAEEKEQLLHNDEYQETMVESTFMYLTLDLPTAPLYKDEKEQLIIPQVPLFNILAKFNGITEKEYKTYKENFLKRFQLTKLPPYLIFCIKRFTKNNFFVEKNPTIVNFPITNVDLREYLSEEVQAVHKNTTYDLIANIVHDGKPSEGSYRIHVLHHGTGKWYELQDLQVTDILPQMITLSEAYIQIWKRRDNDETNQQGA
Summary of the method: as §1

USP4 = biological target: T4, USP4 (UniProt Q13107)
T4 sequence (whole entry): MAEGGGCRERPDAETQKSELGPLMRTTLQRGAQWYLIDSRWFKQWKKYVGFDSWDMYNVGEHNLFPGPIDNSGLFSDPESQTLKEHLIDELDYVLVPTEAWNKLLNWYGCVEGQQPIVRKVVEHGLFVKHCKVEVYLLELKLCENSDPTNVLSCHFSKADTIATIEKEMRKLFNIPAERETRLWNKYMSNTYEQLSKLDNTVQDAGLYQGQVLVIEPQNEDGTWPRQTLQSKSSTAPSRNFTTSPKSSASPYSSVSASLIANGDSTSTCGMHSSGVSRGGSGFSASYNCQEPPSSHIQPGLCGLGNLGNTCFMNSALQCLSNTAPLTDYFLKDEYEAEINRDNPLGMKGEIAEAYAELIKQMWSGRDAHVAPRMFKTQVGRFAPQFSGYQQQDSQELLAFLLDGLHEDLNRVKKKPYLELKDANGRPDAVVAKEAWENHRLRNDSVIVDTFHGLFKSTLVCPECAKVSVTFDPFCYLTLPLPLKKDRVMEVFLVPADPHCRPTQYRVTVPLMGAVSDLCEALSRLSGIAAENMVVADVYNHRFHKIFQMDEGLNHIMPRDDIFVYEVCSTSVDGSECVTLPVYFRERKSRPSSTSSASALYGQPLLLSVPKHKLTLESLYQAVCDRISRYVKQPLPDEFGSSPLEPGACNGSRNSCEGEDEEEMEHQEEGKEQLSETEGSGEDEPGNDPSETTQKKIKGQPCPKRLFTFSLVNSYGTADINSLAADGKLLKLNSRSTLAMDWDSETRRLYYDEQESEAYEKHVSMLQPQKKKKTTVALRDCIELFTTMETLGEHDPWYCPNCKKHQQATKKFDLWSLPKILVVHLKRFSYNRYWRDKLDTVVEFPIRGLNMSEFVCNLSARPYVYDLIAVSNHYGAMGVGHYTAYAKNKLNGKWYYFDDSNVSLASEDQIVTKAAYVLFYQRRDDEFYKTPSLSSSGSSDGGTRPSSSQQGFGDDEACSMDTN
Summary of the method: as §1

Measured: log2 ratio of Biotin-Ahx-Ub-VS probe labelling

Chain of USP34 (Q70CQ2 whole entry, the tested form may be a part): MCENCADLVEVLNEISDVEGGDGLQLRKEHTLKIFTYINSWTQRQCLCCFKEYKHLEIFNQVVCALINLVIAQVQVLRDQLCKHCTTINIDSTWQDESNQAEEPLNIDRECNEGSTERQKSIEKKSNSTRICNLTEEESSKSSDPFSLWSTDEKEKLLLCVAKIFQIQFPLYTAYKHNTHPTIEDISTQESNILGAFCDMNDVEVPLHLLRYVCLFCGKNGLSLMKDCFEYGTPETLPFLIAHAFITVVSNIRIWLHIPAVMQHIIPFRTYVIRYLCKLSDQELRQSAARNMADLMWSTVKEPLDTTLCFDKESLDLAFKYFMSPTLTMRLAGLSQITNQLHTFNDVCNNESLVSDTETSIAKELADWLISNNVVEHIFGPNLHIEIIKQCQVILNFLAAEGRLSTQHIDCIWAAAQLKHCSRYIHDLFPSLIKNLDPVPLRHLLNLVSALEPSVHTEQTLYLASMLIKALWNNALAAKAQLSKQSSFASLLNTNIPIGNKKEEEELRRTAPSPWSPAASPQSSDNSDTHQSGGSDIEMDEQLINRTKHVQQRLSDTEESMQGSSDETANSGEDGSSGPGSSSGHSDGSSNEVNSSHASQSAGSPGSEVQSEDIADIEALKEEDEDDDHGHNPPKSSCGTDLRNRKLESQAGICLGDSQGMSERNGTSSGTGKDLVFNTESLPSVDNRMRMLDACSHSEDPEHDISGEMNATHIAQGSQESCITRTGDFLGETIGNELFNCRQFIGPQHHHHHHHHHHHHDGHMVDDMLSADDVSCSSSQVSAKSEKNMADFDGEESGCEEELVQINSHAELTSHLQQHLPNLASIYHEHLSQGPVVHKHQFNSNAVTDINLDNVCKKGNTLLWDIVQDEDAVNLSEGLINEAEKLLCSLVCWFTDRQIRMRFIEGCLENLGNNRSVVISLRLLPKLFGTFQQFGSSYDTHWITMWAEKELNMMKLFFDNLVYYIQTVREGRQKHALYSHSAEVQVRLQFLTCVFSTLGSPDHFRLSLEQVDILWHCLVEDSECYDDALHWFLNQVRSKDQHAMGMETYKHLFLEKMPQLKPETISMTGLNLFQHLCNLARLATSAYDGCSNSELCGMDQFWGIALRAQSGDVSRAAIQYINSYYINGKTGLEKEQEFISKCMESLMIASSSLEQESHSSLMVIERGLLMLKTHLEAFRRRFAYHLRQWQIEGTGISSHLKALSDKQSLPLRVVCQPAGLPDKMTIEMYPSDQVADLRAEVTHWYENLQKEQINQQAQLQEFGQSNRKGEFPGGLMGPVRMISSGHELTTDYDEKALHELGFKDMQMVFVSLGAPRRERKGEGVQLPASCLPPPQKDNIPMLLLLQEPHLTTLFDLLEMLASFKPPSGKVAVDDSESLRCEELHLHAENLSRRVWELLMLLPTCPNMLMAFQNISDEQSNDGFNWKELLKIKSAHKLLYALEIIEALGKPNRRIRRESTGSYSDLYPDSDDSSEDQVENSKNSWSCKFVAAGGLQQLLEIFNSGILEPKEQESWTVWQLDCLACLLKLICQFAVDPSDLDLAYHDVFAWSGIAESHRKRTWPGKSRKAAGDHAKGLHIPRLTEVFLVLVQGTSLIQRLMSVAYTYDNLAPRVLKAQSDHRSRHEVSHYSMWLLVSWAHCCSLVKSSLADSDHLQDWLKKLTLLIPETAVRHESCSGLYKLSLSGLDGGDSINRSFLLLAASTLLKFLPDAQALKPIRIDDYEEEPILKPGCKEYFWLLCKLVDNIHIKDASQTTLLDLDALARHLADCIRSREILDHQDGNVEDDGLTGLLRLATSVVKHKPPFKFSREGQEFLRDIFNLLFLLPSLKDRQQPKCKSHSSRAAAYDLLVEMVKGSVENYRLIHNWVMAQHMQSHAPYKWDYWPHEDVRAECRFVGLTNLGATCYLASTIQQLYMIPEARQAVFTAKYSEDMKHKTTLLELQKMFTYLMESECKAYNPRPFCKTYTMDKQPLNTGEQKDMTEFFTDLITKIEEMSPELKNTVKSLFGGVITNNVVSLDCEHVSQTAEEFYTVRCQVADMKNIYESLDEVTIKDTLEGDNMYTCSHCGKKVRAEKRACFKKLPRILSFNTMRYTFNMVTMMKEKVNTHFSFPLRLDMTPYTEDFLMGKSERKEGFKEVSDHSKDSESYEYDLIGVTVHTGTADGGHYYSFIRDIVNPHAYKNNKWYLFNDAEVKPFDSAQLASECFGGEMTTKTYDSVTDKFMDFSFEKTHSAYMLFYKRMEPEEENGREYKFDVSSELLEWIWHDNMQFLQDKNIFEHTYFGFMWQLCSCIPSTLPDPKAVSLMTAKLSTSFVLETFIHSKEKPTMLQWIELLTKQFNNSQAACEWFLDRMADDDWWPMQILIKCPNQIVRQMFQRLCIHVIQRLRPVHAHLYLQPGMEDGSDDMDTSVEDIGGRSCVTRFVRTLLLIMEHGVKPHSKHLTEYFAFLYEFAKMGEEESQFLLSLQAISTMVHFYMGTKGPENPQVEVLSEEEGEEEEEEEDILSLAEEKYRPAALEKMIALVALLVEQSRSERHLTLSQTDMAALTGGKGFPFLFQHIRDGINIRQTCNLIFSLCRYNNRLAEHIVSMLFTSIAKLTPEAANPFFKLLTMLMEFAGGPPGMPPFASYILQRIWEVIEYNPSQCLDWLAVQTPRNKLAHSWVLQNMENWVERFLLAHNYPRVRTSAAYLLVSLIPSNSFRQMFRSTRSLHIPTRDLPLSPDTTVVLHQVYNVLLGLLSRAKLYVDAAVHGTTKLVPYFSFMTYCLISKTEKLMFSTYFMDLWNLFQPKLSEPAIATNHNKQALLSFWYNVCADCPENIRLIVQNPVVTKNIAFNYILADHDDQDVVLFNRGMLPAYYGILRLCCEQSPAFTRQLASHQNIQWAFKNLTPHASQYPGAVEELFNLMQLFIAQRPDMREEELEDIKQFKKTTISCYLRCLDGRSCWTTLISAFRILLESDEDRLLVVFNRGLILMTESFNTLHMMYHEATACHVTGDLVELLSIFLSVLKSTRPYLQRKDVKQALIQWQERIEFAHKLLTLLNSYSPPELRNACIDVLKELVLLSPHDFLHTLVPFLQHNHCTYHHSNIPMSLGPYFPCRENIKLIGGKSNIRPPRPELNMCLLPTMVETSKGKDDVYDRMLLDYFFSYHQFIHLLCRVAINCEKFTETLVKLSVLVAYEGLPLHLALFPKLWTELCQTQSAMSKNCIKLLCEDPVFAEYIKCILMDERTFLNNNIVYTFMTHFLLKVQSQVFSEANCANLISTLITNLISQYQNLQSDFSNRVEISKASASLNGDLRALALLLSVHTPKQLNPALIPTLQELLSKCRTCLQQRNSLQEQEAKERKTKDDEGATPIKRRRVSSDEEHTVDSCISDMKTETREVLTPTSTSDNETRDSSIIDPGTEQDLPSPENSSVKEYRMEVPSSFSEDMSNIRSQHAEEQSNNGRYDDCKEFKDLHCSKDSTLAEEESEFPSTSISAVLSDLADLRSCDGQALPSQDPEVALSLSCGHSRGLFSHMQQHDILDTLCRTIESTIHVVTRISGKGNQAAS

O=C(CN1CCN(C(=O)CCl)CC1)Nc1cccc(F)c1
inactive: USP34 -0.112 | USP36 0.0501 | USP38 -0.114 | USP39 -0.288 | USP4 -0.0247
